# Experimental data taken from paper PMC7862700, “An all-to-all approach to the identification of sequence-specific readers for epigenetic DNA modifications on cytosine”.
# Key:
# Assay in all cases: DAPPL (digital affinity profiling via proximity ligation, sequencing); 10 mM Tris-HCl pH 7.5, 50 mM NaCl, 1 mM DTT, 4% glycerol, room temperature, 30 min; GST-TFs on glutathione beads, 16-mer random dsDNA library, 0.1% formaldehyde crosslink after washing; high values mean tight binding
# FLI1 = target: T1, FLI1 (Homo sapiens, UniProt Q01543 1-452); details: protein: recombinant; tags: N-terminal GST; dsDNA, one strand shown
# T1 sequence: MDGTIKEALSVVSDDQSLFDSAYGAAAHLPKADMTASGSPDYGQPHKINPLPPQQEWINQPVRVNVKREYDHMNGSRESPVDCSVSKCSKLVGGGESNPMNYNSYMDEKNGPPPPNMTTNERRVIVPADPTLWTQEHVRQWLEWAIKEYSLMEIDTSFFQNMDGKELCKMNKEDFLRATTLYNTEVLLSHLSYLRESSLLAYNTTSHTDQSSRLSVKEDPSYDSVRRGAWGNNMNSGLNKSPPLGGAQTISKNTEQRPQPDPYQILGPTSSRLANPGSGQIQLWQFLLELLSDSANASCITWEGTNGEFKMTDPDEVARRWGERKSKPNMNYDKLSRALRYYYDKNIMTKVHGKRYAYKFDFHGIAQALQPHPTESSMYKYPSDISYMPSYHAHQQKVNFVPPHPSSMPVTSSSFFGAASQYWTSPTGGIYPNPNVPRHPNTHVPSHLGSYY
# Summary of the method: (§1)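 Pools of DNA-barcoded human transcription factors, expressed in yeast as GST fusions on glutathione beads and combined with a tag-only sample, were incubated with 200 nmole of a 16-mer random double-stranded DNA library. Incubation took 30 min at room temperature in Tris/NaCl/DTT/glycerol buffer and was followed by washing, 0.1% formaldehyde crosslinking, proximity ligation (BsaI/T4 ligase, 1 h, 37 °C), PCR amplification and sequencing on an Illumina NextSeq500. Binding signal is the ratio of a hexamer's read frequency for a factor to its frequency for the tag-only sample.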
# ELK1 = target: T2, ELK1 (Homo sapiens, UniProt P19419 1-428); details: protein: recombinant; tags: N-terminal GST; dsDNA, one strand shown
# T2 sequence: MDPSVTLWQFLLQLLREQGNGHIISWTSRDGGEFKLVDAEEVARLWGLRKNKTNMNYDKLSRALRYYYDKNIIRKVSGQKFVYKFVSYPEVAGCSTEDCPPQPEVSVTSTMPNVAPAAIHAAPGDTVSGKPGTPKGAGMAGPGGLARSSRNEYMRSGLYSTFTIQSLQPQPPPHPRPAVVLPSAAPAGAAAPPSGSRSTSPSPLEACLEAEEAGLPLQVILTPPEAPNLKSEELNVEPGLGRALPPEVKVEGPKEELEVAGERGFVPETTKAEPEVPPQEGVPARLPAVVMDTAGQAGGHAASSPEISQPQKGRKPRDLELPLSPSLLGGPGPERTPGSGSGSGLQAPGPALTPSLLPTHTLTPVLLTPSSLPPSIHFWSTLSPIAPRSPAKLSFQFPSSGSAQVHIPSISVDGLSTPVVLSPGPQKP
# Summary of the method: as §1
# GABPA = target: T3, GABPA (Homo sapiens, UniProt Q06546 1-454); details: protein: recombinant; tags: N-terminal GST; dsDNA, one strand shown
# T3 sequence: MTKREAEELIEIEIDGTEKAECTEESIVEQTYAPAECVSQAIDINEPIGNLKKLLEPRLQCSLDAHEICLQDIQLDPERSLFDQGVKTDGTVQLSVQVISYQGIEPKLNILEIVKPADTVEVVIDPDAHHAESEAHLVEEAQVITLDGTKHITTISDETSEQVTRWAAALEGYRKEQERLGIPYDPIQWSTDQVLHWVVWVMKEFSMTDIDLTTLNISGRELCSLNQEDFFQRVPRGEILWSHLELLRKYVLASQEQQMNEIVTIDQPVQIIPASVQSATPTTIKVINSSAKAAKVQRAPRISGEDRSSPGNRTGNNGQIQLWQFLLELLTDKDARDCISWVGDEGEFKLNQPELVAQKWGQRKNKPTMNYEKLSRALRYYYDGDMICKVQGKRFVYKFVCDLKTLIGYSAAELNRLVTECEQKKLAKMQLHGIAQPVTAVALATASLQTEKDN
# Summary of the method: as §1
# ERG = target: T4, ERG (Homo sapiens, UniProt P11308 1-479); details: protein: recombinant; tags: N-terminal GST; dsDNA, one strand shown
# T4 sequence: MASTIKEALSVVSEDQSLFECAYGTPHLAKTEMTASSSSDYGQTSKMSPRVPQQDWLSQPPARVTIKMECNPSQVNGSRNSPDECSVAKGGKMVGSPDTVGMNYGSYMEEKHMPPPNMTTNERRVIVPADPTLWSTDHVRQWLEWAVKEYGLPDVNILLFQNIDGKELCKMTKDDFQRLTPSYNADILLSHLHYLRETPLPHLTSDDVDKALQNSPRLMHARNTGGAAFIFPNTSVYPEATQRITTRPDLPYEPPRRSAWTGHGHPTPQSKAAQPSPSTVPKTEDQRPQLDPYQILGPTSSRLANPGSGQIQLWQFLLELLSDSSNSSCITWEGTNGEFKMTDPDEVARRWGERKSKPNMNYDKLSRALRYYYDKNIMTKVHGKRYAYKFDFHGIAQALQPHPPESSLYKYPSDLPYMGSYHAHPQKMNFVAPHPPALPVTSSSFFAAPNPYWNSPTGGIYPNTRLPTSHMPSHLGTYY
# Summary of the method: as §1
# ELF1 = ELF1 (Homo sapiens, UniProt P32519 1-619); details: protein: recombinant; tags: N-terminal GST; dsDNA, one strand shown
# Summary of the method: as §1
# EHF = target: T5, EHF (Homo sapiens, UniProt Q9NZC4 1-300); details: protein: recombinant; tags: N-terminal GST; dsDNA, one strand shown
# T5 sequence: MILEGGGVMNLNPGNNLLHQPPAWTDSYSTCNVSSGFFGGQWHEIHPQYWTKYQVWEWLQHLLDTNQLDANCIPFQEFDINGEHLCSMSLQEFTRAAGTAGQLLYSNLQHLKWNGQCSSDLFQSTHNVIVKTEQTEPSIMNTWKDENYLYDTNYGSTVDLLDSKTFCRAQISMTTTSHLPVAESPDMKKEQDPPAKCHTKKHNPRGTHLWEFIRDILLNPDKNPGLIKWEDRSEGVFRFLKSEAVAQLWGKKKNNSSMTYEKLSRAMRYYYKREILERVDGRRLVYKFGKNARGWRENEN
# Summary of the method: as §1
# SPI1 = SPI1 (Homo sapiens, UniProt P17947 1-270); details: protein: recombinant; tags: N-terminal GST; dsDNA, one strand shown
# Summary of the method: as §1
# SPIB = SPIB (Homo sapiens, UniProt Q01892 1-262); details: protein: recombinant; tags: N-terminal GST; dsDNA, one strand shown
# Summary of the method: as §1
# ELK3 = target: T6, ELK3 (Homo sapiens, UniProt P41970 1-407); details: protein: recombinant; tags: N-terminal GST; dsDNA, one strand shown
# T6 sequence: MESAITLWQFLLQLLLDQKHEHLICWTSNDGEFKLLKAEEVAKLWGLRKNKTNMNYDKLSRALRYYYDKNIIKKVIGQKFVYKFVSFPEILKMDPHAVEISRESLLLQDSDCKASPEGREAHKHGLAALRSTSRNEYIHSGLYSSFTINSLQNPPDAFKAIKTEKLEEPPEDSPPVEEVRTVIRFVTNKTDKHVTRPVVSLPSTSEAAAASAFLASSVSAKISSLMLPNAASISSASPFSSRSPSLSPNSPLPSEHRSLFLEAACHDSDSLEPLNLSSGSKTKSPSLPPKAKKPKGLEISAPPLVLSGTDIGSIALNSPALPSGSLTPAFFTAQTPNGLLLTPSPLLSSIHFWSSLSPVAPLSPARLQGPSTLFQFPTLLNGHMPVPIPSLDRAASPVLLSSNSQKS
# Summary of the method: as §1
# FEV = target: T7, FEV (Homo sapiens, UniProt Q99581 1-238); details: protein: recombinant; tags: N-terminal GST; dsDNA, one strand shown
# T7 sequence: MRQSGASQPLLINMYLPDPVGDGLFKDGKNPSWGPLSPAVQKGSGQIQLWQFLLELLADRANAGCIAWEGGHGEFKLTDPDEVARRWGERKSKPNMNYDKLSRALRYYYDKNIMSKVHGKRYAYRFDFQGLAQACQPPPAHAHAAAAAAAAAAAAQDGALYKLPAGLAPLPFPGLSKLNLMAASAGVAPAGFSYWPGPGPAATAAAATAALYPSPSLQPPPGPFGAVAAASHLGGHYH
# Summary of the method: as §1
# ETV5 = ETV5 (Homo sapiens, UniProt P41161 1-510); details: protein: recombinant; tags: N-terminal GST; dsDNA, one strand shown
# Summary of the method: as §1
# HSF1 = HSF1 (Homo sapiens, UniProt Q00613 1-529); details: protein: recombinant; tags: N-terminal GST; chain copies: 3; dsDNA, one strand shown
# Summary of the method: as §1
# SPIC = target: T8, SPIC (Homo sapiens, UniProt Q8N5J4 1-248); details: protein: recombinant; tags: N-terminal GST; dsDNA, one strand shown
# T8 sequence: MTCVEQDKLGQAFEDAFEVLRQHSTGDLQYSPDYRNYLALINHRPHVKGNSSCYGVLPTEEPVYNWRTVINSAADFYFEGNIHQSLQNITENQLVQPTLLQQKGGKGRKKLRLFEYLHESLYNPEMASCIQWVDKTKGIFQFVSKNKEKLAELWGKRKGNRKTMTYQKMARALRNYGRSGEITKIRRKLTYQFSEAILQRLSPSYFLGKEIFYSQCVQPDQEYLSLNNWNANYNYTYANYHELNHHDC
# Summary of the method: as §1
# ELF4 = ELF4 (Homo sapiens, UniProt Q99607 1-663); details: protein: recombinant; tags: N-terminal GST; dsDNA, one strand shown
# Summary of the method: as §1
# ELK4 = target: T9, ELK4 (Homo sapiens, UniProt P28324-2 1-405); details: protein: recombinant; tags: N-terminal GST; dsDNA, one strand shown
# T9 sequence: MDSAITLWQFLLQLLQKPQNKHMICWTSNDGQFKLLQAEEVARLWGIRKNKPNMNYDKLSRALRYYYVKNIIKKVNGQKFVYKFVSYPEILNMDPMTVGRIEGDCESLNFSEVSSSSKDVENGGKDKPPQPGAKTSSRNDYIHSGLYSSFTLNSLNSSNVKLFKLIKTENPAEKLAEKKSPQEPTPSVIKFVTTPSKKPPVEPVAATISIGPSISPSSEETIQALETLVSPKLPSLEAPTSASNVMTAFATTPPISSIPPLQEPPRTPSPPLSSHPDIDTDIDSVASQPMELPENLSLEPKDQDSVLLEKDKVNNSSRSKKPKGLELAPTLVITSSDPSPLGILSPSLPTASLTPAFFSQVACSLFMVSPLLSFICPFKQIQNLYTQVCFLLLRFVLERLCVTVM
# Summary of the method: as §1
# ETV2 = target: T10, ETV2 (Homo sapiens, UniProt O00321 1-342); details: protein: recombinant; tags: N-terminal GST; dsDNA, one strand shown
# T10 sequence: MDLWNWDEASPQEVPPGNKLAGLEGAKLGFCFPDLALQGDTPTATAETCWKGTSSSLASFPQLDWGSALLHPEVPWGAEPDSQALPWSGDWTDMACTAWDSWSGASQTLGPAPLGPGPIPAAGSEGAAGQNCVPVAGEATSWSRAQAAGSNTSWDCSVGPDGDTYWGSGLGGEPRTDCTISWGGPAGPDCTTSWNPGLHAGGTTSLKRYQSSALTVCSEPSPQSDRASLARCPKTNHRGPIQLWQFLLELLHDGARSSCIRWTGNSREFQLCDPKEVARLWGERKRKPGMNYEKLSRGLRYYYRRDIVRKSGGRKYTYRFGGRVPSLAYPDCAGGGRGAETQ
# Summary of the method: as §1
# ELF3 = target: T11, ELF3 (Homo sapiens, UniProt P78545 1-371); details: protein: recombinant; tags: N-terminal GST; dsDNA, one strand shown
# T11 sequence: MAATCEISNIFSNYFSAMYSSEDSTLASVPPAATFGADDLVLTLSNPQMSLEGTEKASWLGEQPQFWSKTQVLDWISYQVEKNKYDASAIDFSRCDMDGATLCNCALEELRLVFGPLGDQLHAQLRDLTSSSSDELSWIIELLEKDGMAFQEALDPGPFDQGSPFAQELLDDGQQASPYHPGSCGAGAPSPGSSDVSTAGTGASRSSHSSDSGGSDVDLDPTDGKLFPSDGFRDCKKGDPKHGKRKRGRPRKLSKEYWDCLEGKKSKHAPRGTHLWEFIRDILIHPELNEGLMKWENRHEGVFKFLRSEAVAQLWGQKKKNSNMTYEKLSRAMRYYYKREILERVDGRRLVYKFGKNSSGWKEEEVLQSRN
# Summary of the method: as §1
# CRX = CRX (Homo sapiens, UniProt O43186 1-299); details: protein: recombinant; tags: N-terminal GST; dsDNA, one strand shown
# Summary of the method: as §1
# ETV1 = ETV1 (Homo sapiens, UniProt P50549 1-477); details: protein: recombinant; tags: N-terminal GST; dsDNA, one strand shown
# Summary of the method: as §1
# Chain of ETV5 (P41161 whole entry): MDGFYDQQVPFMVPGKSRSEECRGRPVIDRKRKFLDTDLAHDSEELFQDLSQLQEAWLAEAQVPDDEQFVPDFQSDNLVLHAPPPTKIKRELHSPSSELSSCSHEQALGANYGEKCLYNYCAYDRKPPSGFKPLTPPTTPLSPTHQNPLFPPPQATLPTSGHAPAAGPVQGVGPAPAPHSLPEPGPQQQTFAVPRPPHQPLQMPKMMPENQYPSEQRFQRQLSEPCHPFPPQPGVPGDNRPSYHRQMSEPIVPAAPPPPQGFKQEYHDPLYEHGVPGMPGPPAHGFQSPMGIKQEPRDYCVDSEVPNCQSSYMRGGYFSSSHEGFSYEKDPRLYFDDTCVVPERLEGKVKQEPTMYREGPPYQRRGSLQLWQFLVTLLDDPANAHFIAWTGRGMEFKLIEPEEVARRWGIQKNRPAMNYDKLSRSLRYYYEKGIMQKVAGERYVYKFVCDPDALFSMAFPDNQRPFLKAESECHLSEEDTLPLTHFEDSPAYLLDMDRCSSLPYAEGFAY
# Chain of CRX (O43186 whole entry): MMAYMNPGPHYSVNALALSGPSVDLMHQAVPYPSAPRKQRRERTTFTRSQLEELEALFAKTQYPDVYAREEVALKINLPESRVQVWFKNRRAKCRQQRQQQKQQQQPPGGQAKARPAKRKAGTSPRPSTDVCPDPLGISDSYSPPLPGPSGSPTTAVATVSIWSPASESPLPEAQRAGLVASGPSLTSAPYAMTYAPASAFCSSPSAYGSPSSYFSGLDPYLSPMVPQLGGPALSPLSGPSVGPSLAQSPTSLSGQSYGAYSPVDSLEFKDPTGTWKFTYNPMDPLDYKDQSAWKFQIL
# Chain of ETV1 (P50549 whole entry): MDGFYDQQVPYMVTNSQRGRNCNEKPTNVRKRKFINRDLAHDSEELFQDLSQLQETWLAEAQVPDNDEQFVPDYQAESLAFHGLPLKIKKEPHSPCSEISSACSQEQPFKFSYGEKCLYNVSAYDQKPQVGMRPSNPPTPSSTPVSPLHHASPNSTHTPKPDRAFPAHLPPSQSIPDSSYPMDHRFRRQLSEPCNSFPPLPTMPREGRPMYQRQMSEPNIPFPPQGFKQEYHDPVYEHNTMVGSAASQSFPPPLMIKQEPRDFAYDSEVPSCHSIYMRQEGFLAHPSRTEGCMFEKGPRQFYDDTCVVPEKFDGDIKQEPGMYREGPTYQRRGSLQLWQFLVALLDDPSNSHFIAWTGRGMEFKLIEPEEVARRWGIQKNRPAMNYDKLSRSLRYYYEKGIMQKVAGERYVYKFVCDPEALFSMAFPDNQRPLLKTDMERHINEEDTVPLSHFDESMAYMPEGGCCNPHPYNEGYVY
# Chain of HSF1 (Q00613 whole entry): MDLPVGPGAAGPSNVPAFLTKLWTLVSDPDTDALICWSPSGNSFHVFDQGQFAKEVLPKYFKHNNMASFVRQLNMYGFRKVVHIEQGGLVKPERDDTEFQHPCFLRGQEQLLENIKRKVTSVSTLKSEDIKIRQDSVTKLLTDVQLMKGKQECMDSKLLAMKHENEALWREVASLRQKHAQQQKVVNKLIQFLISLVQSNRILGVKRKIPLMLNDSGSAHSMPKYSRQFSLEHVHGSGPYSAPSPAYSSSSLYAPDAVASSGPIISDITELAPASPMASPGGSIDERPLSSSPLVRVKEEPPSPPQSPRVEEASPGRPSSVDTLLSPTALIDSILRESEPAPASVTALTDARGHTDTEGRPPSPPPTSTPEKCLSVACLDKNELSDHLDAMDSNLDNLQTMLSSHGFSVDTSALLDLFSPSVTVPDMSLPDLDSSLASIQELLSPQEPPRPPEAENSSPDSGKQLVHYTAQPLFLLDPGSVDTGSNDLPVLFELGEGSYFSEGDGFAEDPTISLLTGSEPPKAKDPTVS
# Chain of ELF4 (Q99607 whole entry): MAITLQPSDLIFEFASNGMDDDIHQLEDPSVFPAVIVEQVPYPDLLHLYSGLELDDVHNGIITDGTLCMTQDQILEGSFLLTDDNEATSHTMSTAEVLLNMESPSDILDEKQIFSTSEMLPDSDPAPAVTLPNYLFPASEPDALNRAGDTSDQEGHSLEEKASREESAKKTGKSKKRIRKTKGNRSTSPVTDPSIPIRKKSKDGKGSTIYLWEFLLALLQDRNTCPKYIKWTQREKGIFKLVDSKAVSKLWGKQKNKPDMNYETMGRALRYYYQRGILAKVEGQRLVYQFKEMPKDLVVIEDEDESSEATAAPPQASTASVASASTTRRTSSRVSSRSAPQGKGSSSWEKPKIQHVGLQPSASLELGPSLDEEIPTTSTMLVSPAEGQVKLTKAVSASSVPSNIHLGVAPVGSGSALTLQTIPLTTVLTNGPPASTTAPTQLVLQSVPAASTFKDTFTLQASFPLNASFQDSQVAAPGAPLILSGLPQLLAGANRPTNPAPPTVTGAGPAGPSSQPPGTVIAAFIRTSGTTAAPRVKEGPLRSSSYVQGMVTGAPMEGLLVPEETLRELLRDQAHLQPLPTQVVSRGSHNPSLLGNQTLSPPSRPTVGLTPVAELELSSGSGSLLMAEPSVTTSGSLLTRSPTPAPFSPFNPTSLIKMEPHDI
# Chain of SPIB (Q01892 whole entry): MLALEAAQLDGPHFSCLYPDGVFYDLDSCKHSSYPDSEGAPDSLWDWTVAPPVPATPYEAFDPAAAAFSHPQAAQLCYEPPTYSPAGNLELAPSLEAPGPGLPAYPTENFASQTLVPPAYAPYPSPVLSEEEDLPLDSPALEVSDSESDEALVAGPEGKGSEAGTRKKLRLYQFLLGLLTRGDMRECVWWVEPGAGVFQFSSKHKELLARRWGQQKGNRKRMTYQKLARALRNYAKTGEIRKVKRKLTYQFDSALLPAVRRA
# Chain of ELF1 (P32519 whole entry): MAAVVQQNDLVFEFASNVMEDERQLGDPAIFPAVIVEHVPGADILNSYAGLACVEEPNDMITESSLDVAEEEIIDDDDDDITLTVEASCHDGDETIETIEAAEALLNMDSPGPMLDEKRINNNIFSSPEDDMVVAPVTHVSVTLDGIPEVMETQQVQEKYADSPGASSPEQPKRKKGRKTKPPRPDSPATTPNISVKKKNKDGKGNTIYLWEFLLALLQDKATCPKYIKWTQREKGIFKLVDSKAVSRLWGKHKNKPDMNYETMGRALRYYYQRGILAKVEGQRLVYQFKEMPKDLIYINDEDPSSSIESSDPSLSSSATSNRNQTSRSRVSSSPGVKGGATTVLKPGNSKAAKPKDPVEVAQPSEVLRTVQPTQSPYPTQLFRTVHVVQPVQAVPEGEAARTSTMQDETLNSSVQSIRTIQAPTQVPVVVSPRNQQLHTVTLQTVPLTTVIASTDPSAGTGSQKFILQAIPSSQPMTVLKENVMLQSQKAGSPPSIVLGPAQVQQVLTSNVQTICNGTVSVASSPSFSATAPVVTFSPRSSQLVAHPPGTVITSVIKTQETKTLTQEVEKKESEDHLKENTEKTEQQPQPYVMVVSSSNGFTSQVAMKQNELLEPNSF
sequence,measurement,setting,value
TCCGAA,binding signal,FLI1,"1.35 fold enrichment (6-mer frequency, TF over GST control)"
same,binding signal,ELK1,"1.28 fold enrichment (6-mer frequency, TF over GST control)"
same,binding signal,GABPA,"1.37 fold enrichment (6-mer frequency, TF over GST control)"
same,binding signal,ERG,"1.3 fold enrichment (6-mer frequency, TF over GST control)"
same,binding signal,ELF1,"1.23 fold enrichment (6-mer frequency, TF over GST control)"
same,binding signal,EHF,"1.41 fold enrichment (6-mer frequency, TF over GST control)"
same,binding signal,SPI1,"1.25 fold enrichment (6-mer frequency, TF over GST control)"
same,binding signal,SPIB,"1.44 fold enrichment (6-mer frequency, TF over GST control)"
same,binding signal,ELK3,"1.18 fold enrichment (6-mer frequency, TF over GST control)"
same,binding signal,FEV,"1.24 fold enrichment (6-mer frequency, TF over GST control)"
same,binding signal,ETV5,"1.31 fold enrichment (6-mer frequency, TF over GST control)"
same,binding signal,HSF1,"1.48 fold enrichment (6-mer frequency, TF over GST control)"
same,binding signal,SPIC,"1.43 fold enrichment (6-mer frequency, TF over GST control)"
same,binding signal,ELF4,"1.21 fold enrichment (6-mer frequency, TF over GST control)"
same,binding signal,ELK4,"1.23 fold enrichment (6-mer frequency, TF over GST control)"
same,binding signal,ETV2,"1.46 fold enrichment (6-mer frequency, TF over GST control)"
same,binding signal,ELF3,"1.1 fold enrichment (6-mer frequency, TF over GST control)"
same,binding signal,CRX,"1.28 fold enrichment (6-mer frequency, TF over GST control)"
same,binding signal,ETV1,"1.19 fold enrichment (6-mer frequency, TF over GST control)"
